Test [1] addresses T1, Hexokinase-4 (Homo sapiens) + Glucokinase regulatory protein (Homo sapiens) (UniProt P35557+Q14397). Description: qHTS assay for inhibitors of recombinant human GCK-GKRP interaction: ADP-Glo assay (AID 743206).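 Further: plate controls were DMSO plus enzyme for no effect and no enzyme for full effect.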 The essentials: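 Pin-transferred compounds meet a 15 nM GST-GCK/15 nM FLAG-GKRP/2 uM S6P mix (dispense concentrations). ATP is then added to 0.4 mM final with 5 mM glucose, and the reaction runs 60 min at room temperature. ADP is quantified luminescently.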

In test [2] the target is T1, Hexokinase-4 (Homo sapiens) + Glucokinase regulatory protein (Homo sapiens). Description: qHTS assay for inhibitors of recombinant human GCK-GKRP interaction: HTRF assay (AID 743207).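 Further: 0% = DMSO with GCK present and -100% = DMSO wells lacking GCK.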 The method, boiled down: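 5 nM GST-GCK + 5 nM FLAG-GKRP + 2 uM S6P, pH 7.1 buffer (25 mM Hepes, 2 mM MgCl2, 25 mM KCl, 1 mM DTT, Tween/BSA); pin-transferred cpd; anti-FLAG XL665/anti-GST K; 60 min RT; HTRF.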

Test [3] in a line: qHTS Assay for Identifying Gametocytocidal Compounds (AID 743244). Further: potency means the concentration at half of the fitted maximal effect.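 On max response: on the % scale 0 is the no-effect control and ±100 the full control effect; actives lower the fluorescent signal which means gametocytes are killed.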 Conditions: P. falciparum 3D7 stage III-V gametocytes, alamarBlue, 72 h; max response: stronger effect = lower value. The method, boiled down: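 In this qHTS viability screen, late-stage 3D7 gametocytes are incubated with compound for 72 h, then with alamarBlue for 24 h; reduced resorufin fluorescence marks killing.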
Test [4] is described as follows: qHTS profiling for inhibitors of Plasmodium falciparum (3D7) proliferation (AID 743322; call rule not given here;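 further: infected erythrocytes exposed to compound for 72 h before lysis; 100% = DMSO vehicle wells and 0% = 0.29 µM artemisinin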). To be noted: P. falciparum 3D7 proliferation; at 28.7 µM (top of the series) unless noted. The method, boiled down:
(§1)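 Parasite DNA was quantified by SYBR Green I fluorescence (ex 485, em 535 nm) after overnight lysis in saponin/Triton buffer at room temperature. Cultures at 0.3% parasitemia and 2.5% hematocrit were first exposed to compound for 72 h at 37 C; signals were normalised to artemisinin (0.29 uM) and vehicle wells.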

Test [5] in a line: qHTS profiling for inhibitors of Plasmodium falciparum (DD2) proliferation (AID 743323; call rule not given here). Conditions: lower = more inhibition; at 28.7 µM (top of the series) unless noted. The method, boiled down:
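SYBR Green fluorescence (ex 485, em 535 nm) of lysed cultures gives parasite DNA content; wells normalized to artemisinin (0.29 uM) and DMSO controls. Infected red cells: 0.3% parasitemia, 2.5% hematocrit, 72 h, 37 C.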

Test [6] is described as follows: qHTS profiling for inhibitors of Plasmodium falciparum (HB3) proliferation (AID 743324).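 Further: 100% = DMSO vehicle wells and 0% = artemisinin-treated control wells.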 To be noted: Plasmodium falciparum HB3 blood-stage proliferation; at 28.7 µM (top of the series) unless noted. The method, boiled down:
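SYBR Green fluorescence (485 ex/535 em) of lysed cultures, incubated overnight at room temperature in the dark, quantifies parasite DNA. Infected erythrocytes at 0.3% parasitemia and 2.5% hematocrit were exposed 72 h; values normalized to DMSO and 0.29 uM artemisinin controls.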

A short description of test [7]: qHTS profiling of the MIPE4 collection as inhibitors of Plasmodium falciparum (3D7) proliferation (AID 743344; call rule not given here;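 further: scaled between DMSO vehicle wells and 0.29 µM artemisinin as full inhibition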). Conditions: P. falciparum 3D7 in erythrocytes, SYBR Green DNA fluorescence, 72 h; at 28.5 µM (top of the series) unless noted. The method, boiled down: as §1
A short description of test [8]: qHTS profiling of the MIPE4 collection as inhibitors of Plasmodium falciparum (DD2) proliferation (AID 743345; call rule not given here). To be noted: P. falciparum Dd2 in erythrocytes, SYBR Green DNA, 72 h; at 28.5 µM (top of the series) unless noted. The essentials:
as §1

The nature of test [9]: qHTS profiling of the MIPE4 collection as inhibitors of Plasmodium falciparum (DD2) proliferation (Rep 2) (AID 743346; call rule not given here). To be noted: P. falciparum Dd2 in erythrocytes, SYBR Green DNA, 72 h; at 28.5 µM (top of the series) unless noted. The method, boiled down: as §1
Test [10] can be described thus: qHTS profiling of the MIPE4 collection as inhibitors of Plasmodium falciparum (HB3) proliferation (AID 743347; call rule not given here;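 further: plate controls were DMSO vehicle wells for no effect and artemisinin wells for full effect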). Conditions: P. falciparum HB3 in erythrocytes, SYBR Green DNA, 72 h; at 28.5 µM (top of the series) unless noted. The essentials:
as §1

Test [11] is described as follows: qHTS assay for measurement of the activity of small molecule inhibitors on Zika virus induced Caspase-3 activity in human iPSC derived neural progenitor cells (hNPCs) (AID 1224857). Further: % of control where 0% means no effect; nearly all actives have a fitted effect of over 65% in size. The essentials:
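In medium with heparin 2 ug/ml and cyclopamine 2 uM, hNPCs (350 cells/well) received compound for one hour and then Zika virus at 2 FFU/cell; caspase activity was measured by Caspase-Glo 3/7 luminescence 6 h post-infection.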

Test [12] can be described thus: qHTS assay for measurement of the activity of small molecule inhibitors on Zika virus induced Caspase-3 activity in human astrocytoma cells (AID 1224859).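 Further: plate controls were ZIKV-infected untreated cells for no effect and uninfected cells for full effect.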 The essentials: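 A cell-based luminescent caspase-3/7 assay used SNB-19 cells infected with ZIKV (2 FFU/cell) for 6 h following 1 h compound pretreatment.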
Test [13] can be described thus: Identifying Small Molecule Inhibitors of Pancreatic Cancer Stem Cells (SN12C, Adherent) (AID 1259358).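 Further: potency means the concentration at half of the fitted maximal effect; cell survival measured after 48 h of compound exposure.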 Conditions: viability/growth inhibition. The essentials:
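Monolayer and spheroid cultures are compared. Spheroids form over 14 days in stem cell medium on hydrogel-coated low-attachment plates, then are exposed to compound for 48 h before CellTiter-Glo luminescence.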

Test [14] can be described thus: Identifying Small Molecule Inhibitors of Pancreatic Cancer Stem Cells (SN12C, Spheroid) (AID 1259360). Further: potency means the concentration at half of the fitted maximal effect. Conditions: SN12C spheroid viability. The essentials:
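Endpoint: ATP-based luminescence, 48 h drug exposure. Bortezomib at 9.2 uM final as full-kill control; DMSO vehicle as negative control; activity normalized between vehicle and cell-free wells.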

Test [15] can be described thus: qHTS assay for cell viability of the p53RE-bla HCT-116 cell line (AID 743292). Further: on the % scale 0 is the no-effect control and ±100 the full control effect; nearly all actives have a fitted effect of over 55% in size. The method, boiled down:
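After plating at 4,000 cells per well and a 5 h rest at 37 C, HCT-116 cells carrying p53RE-bla received test chemicals in DMSO. Sixteen hours later at 37 C, CellTiter-Glo was added and luminescence recorded following 30 min at room temperature.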

Test [16] can be described thus: qHTS assay to identify small molecule inhibitors of chordoma cells - UCH-2 (AID 1259356). Further: on the % scale 0 is the no-effect control and ±100 the full control effect.
Test [17] in a line: qHTS assay for cell viability of HEK293 cells (AID 743288). Further: on the % scale 0 is the no-effect control and ±100 the full control effect; nearly all actives have a fitted effect of over 50% in size. Conditions: ATP luminescence (CellTiter-Glo), 18 h, stronger effect = lower value. The method, boiled down:
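Viable-cell counts were inferred from luciferase-based ATP content in HEK293 cells seeded at 2,000/well, pre-incubated ≥5 h, then dosed with DMSO-solubilised compounds for 18 h at 37 C.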

Where “and” joins values, the source holds several entries; their conditions need not be identical. Identical values can stand only once. Records with an inconclusive call do not appear. The source holds several records for some structures; these can differ, active in one and inactive in another. Calls of active or inactive are those of the source. Unless noted, the call rests on the fitted dose curve; in most records, active means well fitted curve in the direction sought with a large enough effect; inconclusive means small, poorly fitted or top-dose-only effect, or another doubt; inactive means no such curve, though single readings can be large; an effect the other way counts as inactive or inconclusive.

T1 sequence (P35557 whole entry, looked up): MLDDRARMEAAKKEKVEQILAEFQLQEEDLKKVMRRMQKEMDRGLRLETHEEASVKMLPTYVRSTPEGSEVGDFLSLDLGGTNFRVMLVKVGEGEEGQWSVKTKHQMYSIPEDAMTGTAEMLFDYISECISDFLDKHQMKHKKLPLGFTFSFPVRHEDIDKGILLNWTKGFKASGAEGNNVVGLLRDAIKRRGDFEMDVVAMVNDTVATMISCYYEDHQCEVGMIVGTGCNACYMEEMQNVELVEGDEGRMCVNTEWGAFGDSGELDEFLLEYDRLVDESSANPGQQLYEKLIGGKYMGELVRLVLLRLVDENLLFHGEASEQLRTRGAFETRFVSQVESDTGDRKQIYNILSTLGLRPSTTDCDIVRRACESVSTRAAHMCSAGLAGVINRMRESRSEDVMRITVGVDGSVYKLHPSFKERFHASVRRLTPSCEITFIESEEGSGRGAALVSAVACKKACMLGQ
T1 sequence (Q14397 whole entry, looked up): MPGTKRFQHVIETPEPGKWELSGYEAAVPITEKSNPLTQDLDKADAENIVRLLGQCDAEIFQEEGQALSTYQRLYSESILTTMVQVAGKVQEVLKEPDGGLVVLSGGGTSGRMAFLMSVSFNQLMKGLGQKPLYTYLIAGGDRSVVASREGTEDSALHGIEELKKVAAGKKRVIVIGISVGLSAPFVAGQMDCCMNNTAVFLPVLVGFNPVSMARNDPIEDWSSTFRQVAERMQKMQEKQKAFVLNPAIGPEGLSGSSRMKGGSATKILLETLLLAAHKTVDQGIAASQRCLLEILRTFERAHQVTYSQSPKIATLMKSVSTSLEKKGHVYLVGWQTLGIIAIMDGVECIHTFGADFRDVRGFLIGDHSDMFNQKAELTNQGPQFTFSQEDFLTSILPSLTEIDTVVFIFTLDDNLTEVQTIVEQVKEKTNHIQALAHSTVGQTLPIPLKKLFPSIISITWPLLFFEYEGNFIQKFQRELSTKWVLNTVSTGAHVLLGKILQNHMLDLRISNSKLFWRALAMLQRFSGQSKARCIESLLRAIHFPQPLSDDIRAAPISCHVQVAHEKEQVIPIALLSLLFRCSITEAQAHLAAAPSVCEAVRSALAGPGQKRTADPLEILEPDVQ

`COc1cc2c(cc1O)CC[C@@H]1[C@@H]2CC[C@]2(C)[C@@H](O)CC[C@@H]12`: the outcome in test [1], in test [2], in [11] and in [12] was inactive. For the same compound, the max response in test [3] was -20.1% (inactive) and 26.1% (inactive). Besides, the remaining parasite growth % (stronger effect = lower value) in test [4] was 90.1% and 79.2%. The activity, percent of control in test [5] was 93.6% and 83.5%. Moreover, the remaining proliferation (% of control), lower = more inhibition in test [6] was 93.9% and 38.4%. In [7], the parasite growth, % of DMSO control is 83.5%. Also, the parasite growth remaining, % of DMSO control (lower = more inhibition) in test [8] was determined as 96.4%. For the same compound, the parasite growth, % of control (lower = inhibition) in [9] turned out to be 130%. This compound also had a growth, % of control in test [10] of 83.5%. The Potency in test [13] is 2.35 µM (active); in [14], 5.9 µM (active).
With `CCCCS(=O)(=O)N[C@@H](Cc1ccc(OCCCCC2CCNCC2)cc1)C(=O)O`, in [3], the max response is 3.65% (inactive). In addition, the compound was called inactive in test [11] and in test [12].
For the compound `CC(=O)c1ccc2c(c1)N(CCCN1CCC(CCO)CC1)c1ccccc1S2`, the max response in [3] was -4.88% (inactive). Also, the call in test [11] and in test [12] was inactive.
Regarding `COc1cccc2c1C(=O)c1c(O)c3c(c(O)c1C2=O)C[C@@](O)(C(C)=O)C[C@@H]3O[C@H]1C[C@H](N)[C@H](O)[C@H](C)O1`, in [3], the Potency is 6.31 µM (active). Besides, the outcome in test [15], in test [11] and in test [12] was inactive.
`Cc1ccc(C(=O)C(C)CN2CCCCC2)cc1` (centres undefined): in [3], the Potency is 22.4 µM (active) and the max response is -1.77% (inactive). Also, the result in test [11] was inactive. The call in [12] was inactive. Besides, in [16], the Potency result was “inactive”.
On to `CCCCCCCCCCCCCCCC[N+](C)(C)CC`, for which the Potency in test [3] was 14.1 µM (active). Also, the compound was called inactive in test [11] and in test [12].
Turning to `CC(O)(P(=O)(O)O)P(=O)(O)O`, the max response in [3] is -10.1% (inactive); in test [17], -5.92% (inactive). In addition, the compound was called inactive in [15], in test [11] and in test [12]. The Potency result in test [16] is “inactive”.
Regarding `Cc1ccc(Nc2c(F)cccc2Cl)c(CC(=O)O)c1`, in test [3], the max response is 0.561% (inactive). Moreover, the compound was called inactive in test [11] and in test [12].
Take `C=C(CC)C(=O)c1ccc(OCC(=O)O)c(Cl)c1Cl`: in test [17], the max response was -7.15% (inactive). The compound was classed as inactive in [15], in test [11] and in test [12]. Besides, the Potency result in test [16] was “inactive”.
Regarding `CC[C@@H](CO)NCCN[C@@H](CC)CO`, the max response in [3] is 6.57% (inactive). Further, the parasite growth, % of DMSO control in test [7] came to 98.8%. Moreover, the parasite growth remaining, % of DMSO control (lower = more inhibition) in [8] is 106%. Also, the parasite growth, % of control (lower = inhibition) in test [9] came to 68.5%. The compound further registered a growth, % of control in [10] of 106%. The outcome in test [11] and in [12] was inactive. The Potency entry in [16] is “inactive”.

These data come from PubChem BioAssay (NCATS).
